Screening data (PubChem)
Pf growth 96h: P. falciparum growth inhibition at 96 hours. AID 504834. 6.9% of 320,000 active. Potency, µM (series often up to 28.7 µM), for inactives: top-dose activity change, negative = inhibition, hits mostly inhibitors. P. falciparum luciferase reporter growth, 96 h; active means well fitted inhibition curve with a large enough effect; inconclusive means small, poorly fitted or top-dose-only effect, or another doubt; inactive means no such curve, though single readings can be large or run the other way; further: potency means the concentration at half of the fitted maximal effect; on the % scale 0 is the no-effect control and ±100 the full control effect
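Plates of compound plus infected erythrocytes (2% hematocrit, 0.05% parasitemia final) incubate 96 hours, 37 C, 5% CO2. Detection reagent added; reduced luminescence from the parasites' luciferase reporter flags inhibition.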
SARS PLP yeast: blocks SARS-CoV papain-like protease in a yeast assay; S. cerevisiae expressing SARS-CoV PLpro, growth rescue; AID 485353; 0.19% of 330,000 active; Potency, µM (series often up to 32.9 µM), for the others: top-dose activity, positive = growth rescue, usual class: activators; further: potency means the concentration at half of the fitted maximal effect; 0% is about no effect; nearly all actives have a fitted effect of over 55% in size
Cycloheximide cs: counter-screen hit for Shiga toxin inhibitors, cycloheximide | cell reporter, cycloheximide protein synthesis inhibition counterscreen | max response, % | 12% of 300,000 active; in the data active means max response mostly above about 13%, no sharp cut-off; inactive means mostly below about 14%; further: read at 38.3 µM for the half of the compounds with a filed dose; 0% is about no effect
Pf growth 48h: P. falciparum growth inhibition at 48 hours (one generation); P. falciparum luciferase growth in erythrocytes, 48 h; Potency, µM (doses to about 28.7 µM), for inactives: top-dose activity change, negative = inhibition, usual class: inhibitors; 5.9% of 310,000 active; AID 504832; active means well fitted inhibition curve with a large enough effect; inconclusive means small, poorly fitted or top-dose-only effect, or another doubt; inactive means no such curve, though single readings can be large or run the other way; further: potency means the concentration at half of the fitted maximal effect; on the % scale 0 is the no-effect control and ±100 the full control effect
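Luminescence readout; reporter = integrated firefly luciferase in P. falciparum. RBC culture at 2% hematocrit, 0.1% parasitemia final, 37 C/5% CO2; decreased signal taken as growth inhibition.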
NS1 function inh: inhibitors of influenza NS1 protein function; Potency, µM (doses to about 46.1 µM), for inactives: at the highest dose activity, positive = more growth; 0.4% of 270,000 active; AID 2326; further: potency means the concentration at half of the fitted maximal effect; actives are rising curves; nearly all actives have a fitted effect of over 50% in size
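Growth recovery, yeast-based: influenza A NS1 expressed in S. cerevisiae causes slow growth, and suppressors are detected by OD600. The parent strain without NS1 is used as positive control.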
Shiga toxin inh: Shiga toxin inhibition; Vero cells, Shiga toxin protein synthesis inhibition reporter; 9.2% of 290,000 active; inhibition, % at 38.7 µM; in the data active means inhibition mostly above about 28%, no sharp cut-off; inactive means mostly below about 43%; further: 0% is about no effect
* marks the source's active call; other numbers are inactive results; ? = inconclusive; · = no result shown; [ ] = remark or other dose. Only some compounds are listed: those with a hit (about 21% of all), similar ones and a draw of the others. Unless noted, the call rests on the fitted dose curve.

SMILES	Pf growth 96h	SARS PLP yeast	Cycloheximide cs	Pf growth 48h	NS1 function inh	Shiga toxin inh
O=C(CCN1CCCCO1)N1CCCC(Nc2cccc(F)c2)C1 (stereo unspecified)	?	-5%	-3	38%	7%	3
CCOC(=O)c1cc(-c2ccc(F)cc2)n(CCC(=O)NC2CCN(Cc3ccccc3)CC2)c1C	?	2%	-9	?	·	-14
Cc1c(C(=O)c2ccccc2)c2ccccn2c1CCc1ccccn1	-21%	-7%	9	-3%	17%	11
Cc1ccccc1OCc1nc(-c2ccc(NC(=O)c3ccco3)cc2)no1	?	-15%	35*	?	-44%	52*
CC(Oc1ccc(Cl)cc1Cl)c1nc(-c2ccc(NC(=O)c3ccco3)cc2)no1 (stereo unspecified)	0.93µM*	-35%	71*	·	-3%	113*
Cn1c(SC2CCCCC2=O)nnc1-c1ccncc1 (stereo unspecified)	-6%	2%	7	-15%	10%	-24
CCOc1cccc(/C(O)=C2/C(=O)C(=O)N(CCOC)C2c2ccco2)c1 (stereo unspecified)	15%	6%	20*	7%	-1%	45*
N=c1ccn(Cc2cccc(Cl)c2)cc1	?	5%	1	2.6µM*	1%	-9
COc1cc(OC)cc(-c2c(-c3cccs3)c3cc(-c4ccc(SC)cc4)ccc3n2C)c1	2.1µM*	1%	·	-79%	·	·
COc1ccc(-n2c(SCC(=O)Nc3ncc(Cl)cc3Cl)nc3ccccc32)cc1	?	-1%	-6	?	·	17
CN(C)S(=O)(=O)c1ccc(C(=O)NC2CCCc3ccccc32)cc1 (stereo unspecified)	?	-3%	3	20%	·	7
O=C(c1ccc(-c2cccc(C(F)(F)F)c2)o1)N1CCCC(C(F)(F)F)C1 (stereo unspecified)	?	2%	·	-10%	·	·
OC1(c2ccccc2)CCN(Cc2ccccc2)C2CCCCC21 (stereo unspecified)	62%	-15%	-3	10µM*	-7%	-2
CCCCCC1CC(CC(=O)Nc2nncs2)C(=O)O1 (stereo unspecified)	7.4µM*	24%	1	-5%	16%	10
O=C1CC(c2ccc(F)cc2)Cc2nc(NCc3ccco3)ncc21 (stereo unspecified)	?	2%	-2	0%	11%	6
CCOc1ccc(-c2nnc(SCc3nnc(-c4ccccc4)o3)n2-c2ccccc2F)cc1	-24%	-4%	20*	·	-35%	52
O=c1oc2cc(O)ccc2c2ccccc12	3%	-17%	-2	·	-82%	-16
COc1cc(OC)cc(-c2c(-c3cccs3)c3cc(-c4ccc5c(c4)OCCO5)ccc3n2C)c1	?	-1%	·	6.6µM*	·	·
N#Cc1c(N)nc(SCC(=O)OCc2ccccc2)c(C#N)c1-c1ccco1	4.1µM*	0%	-3	?	-37%	-3
CCOC(=O)c1ccc(NC(=O)CNNC(=O)COc2ccccc2C)cc1	·	1%	·	·	·	·
O=C(Cn1c(=S)[nH]c2ccccc21)c1ccccc1	75%	-2%	-2	11%	23%	8
CCc1cc2c(=O)c(-c3nc(C)cs3)coc2cc1O	0%	-1%	34*	-110%	8%	38*
CCOC(=O)N1CCN(c2nc(-c3ccccc3)c3ccccc3n2)CC1	?	-1%	-1	10µM*	-1%	-1
C=CC[C@@H](CC(=O)NCCO)C(=O)NC[C@H](OC(=O)[C@@H](CC=C)Cc1ccc(F)cc1)c1ccccc1	·	6%	·	·	·	·
O=C(CN1C2CCC1CC(O)(c1cccnc1)C2)Nc1ccc2c(c1)OCO2 (stereo unspecified)	8.3µM*	-2%	-2	12%	4%	-16
SMILES	Pf growth 96h	SARS PLP yeast	Cycloheximide cs	Pf growth 48h	NS1 function inh	Shiga toxin inh
Cc1ccc2ccccc2c1Cn1c(-n2ccnc2)nc2c1c(=O)n(C)c(=O)n2C	-90%	-6%	-1	·	-49%	-17
CCN(CC)CCNC(=O)c1ccc(NC(=O)C2CC(=O)N(c3ccc4c(c3)OCCO4)C2)cc1 (stereo unspecified)	4%	-7%	·	?	·	·
CN1CCCN(Cc2nc(-c3cccc(C(F)(F)F)c3)no2)CC1	12µM*	-2%	16*	-2%	-1%	5
CCN(CC)c1ccc(NC(=O)COC(=O)c2ccc3ccccc3n2)cc1	·	-1%	15	28%	-8%	20
COc1cccc(CC2(CO)CCN(Cc3cccn3-c3cccnc3)CC2)c1	?	-2%	-2	-10%	2%	-40
O=C(/C=C/Nc1ccccc1F)c1ccc(Br)cc1	51%	13%	61*	246%	-17%	87*
CCC(C)c1ccc(NC(=O)C2CC2)cc1 (stereo unspecified)	171%	-18%	25*	?	-139%	59*
Cc1nc(SCC(=O)NC(C)(C#N)C2CC2)c2c(-c3cccs3)csc2n1 (stereo unspecified)	?	-21%	-2	-16%	3%	-9
Cc1ccc(C(=O)CSc2nc3ccccc3c(=O)[nH]2)cc1C	?	1%	11	41%	-5%	20
CCOc1ccccc1CNC(=O)C(C)n1nc(C)c2c(C)n(-c3ccccc3)nc2c1=O (stereo unspecified)	?	-7%	-11	-19%	15%	-10
COc1ccccc1NC(=O)c1cn(CCC#N)nc1-c1ccc(F)cc1	12µM*	-6%	0	-5%	5%	-4
COC(=O)[C@@]1(Cc2ccccc2)[C@H]2C(=O)N(C)C(=O)[C@H]2[C@H]2CN=C(SCc3ccc(Cl)cc3)N21	·	7%	·	·	·	·
O=C(NC1CCCCCC1)C1CCCN(c2ncccn2)C1 (stereo unspecified)	0%	5%	24*	?	1%	38
CN(Cc1nc2ccccc2c(=O)[nH]1)C(=O)c1ccccc1OCc1ccc(Cl)cc1	-14%	-6%	·	?	·	·
COc1ccc2[nH]c3c(c2c1)CCN1C(=O)C(CC(=O)NCCN2CCOCC2)C[C@H](C(=O)N2CCOCC2)[C@@]31C (stereo partly specified)	·	-1%	·	·	·	·
O=C(/C=C/c1ccccc1Cl)NNC(=O)c1ccncc1	31%	-1%	·	33%	·	·
COc1ccc(C(=O)NC(=S)N(C)C2CCCCC2)cc1Br	3.7µM*	·	-1	?	-21%	-8
O=C(COC(=O)/C=C/c1ccccc1Cl)NCCc1ccc(Cl)cc1Cl	0%	7%	-1	21%	-7%	-3
COCC(=O)c1[nH]c2ccccc2c1C	3.7µM*	?	11	1%	-47%	-2
O=C1c2ccccc2S(=O)(=O)N1CC1CC(c2ccc(Cl)cc2)=NO1 (stereo unspecified)	-13%	-26%	61*	70%	8%	66*
COc1cc(OC)cc(-n2nnnc2SCC(=O)Nc2nc3c(s2)CCCC3)c1	·	1%	-5	-7%	2%	-18
Cc1ccc(C)c(N(CC(=O)NC2CCCC2)C(=O)c2csnn2)c1	38%	-1%	0	-5%	6%	-5
COc1ccc(C2CC(c3ccccc3OC(C)=O)=NN2C(=O)/C=C/c2ccccc2)cc1 (stereo unspecified)	?	-3%	9	?	19%	8
COc1ccc(C2C(C#N)=C(SC)NC3=C2C(=O)CC(C)(C)C3)cc1 (stereo unspecified)	22%	-2%	-2	?	-8%	-7
Cc1ccsc1C=C1C(=O)c2ccccc2C1=O	24%	-17%	1	21%	-87%	0
CSc1ccc(N2C(=O)NC3(CCCCC3)C2=O)cc1	19%	1%	18*	·	-6%	26
Cc1ccc(NC(=O)c2ccc3ccccc3n2)cc1S(=O)(=O)N(C)C	159%	16%	27*	42%	·	79*
